Where “and” joins values, the source holds several entries; their conditions need not be identical. Identical values can stand only once. Compounds without any hit were thinned out: in the full panel of roughly 83,000, 20% have a hit.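 Step 1: grow cells in 96-well plates. Step 2: add test compound at a single concentration. Step 3: incubate 48 h. Step 4: record percent growth.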 Values without a mark were called inactive. Calls of active or inactive are those of the source. The calls were made as follows: active = growth percent below 10; inactive = the rest.
The compounds below were run on MDA-MB-468 breast (assay: NCI-60 one-dose screen, 48 h (100 = growth as untreated, 0 = no growth, -100 = all killed)). Details: 10 µM unless noted.

Row | Structure (SMILES) | growth
1 | CC(C)=C1C=C2CC[C@@H]3[C@](C)(CCC[C@@]3(C)C(=O)O)[C@H]2CC1 | 0.17% (active)
2 | Cc1c(CC(=O)OCCO)cc(-c2ccc(Cl)cc2)n1-c1ccccc1 | 89.1%
3 | CC(C)=CCCC(C)c1ccc(C)c2c1OCN(CCCCCO)C2 (stereo not given) | 90%
4 | CCN(CC)CCn1c2ccc(O)cc2c2sc3cc(OC)ccc3c(=O)c21 | 33.8%
5 | CCN1C(=O)N(CC)C2SC(N/N=C/c3cccs3)=NC21 (stereo not given) | 32.4%
6 | CNC(=O)c1cc(Oc2ccc3c(c2)sc2nc(-c4ccc(NC(C)=O)cc4)cn23)ccn1 | 86.3%
7 | O=S(=O)(NCCCNc1cc(-c2c(-c3cccc(O)c3)nc3sccn23)ccn1)c1cccc2ccccc12 | 38.3%
8 | O=C(CN1CCOCC1)Nc1ccc2ncnc(Nc3ccc(Oc4cccc(F)c4)c(Cl)c3)c2c1 | -17.1% (active)
9 | CCOC(=O)C1=C(C)NC(SCc2cc(=O)oc3ccc(F)cc23)=N[C@@H]1c1cccc2ccccc12 | 113%
10 | COc1ccc(Nc2nc(NCc3ccccc3)c3ccccc3n2)cc1 | 40.2%
11 | Nc1nc(Cl)nc2c1ncn2C1OC(CO)C(O)C1O (stereo not given) | 124% and 94.5%
12 | COc1cc(C(=O)c2ccc3c(c2)OCO3)cc(OC)c1OC | 9.88% (active) and -4.92% (active)
13 | Cc1cc(N2CCN(C)CC2)nc(NCc2cc(Nc3ccnc4cc(Cl)ccc34)ccc2F)n1 | -60.4% (active)
14 | CN1C(=O)N(C)C2C1NN=c1s/c(=C\c3ccccc3F)c(=O)n12 (stereo not given) | 11.6%
15 | COc1cc(OC)c(C(=O)/C=C/c2cc3c(cc2OCc2ccccc2)OC(C)(C)CC3)cc1CC=C(C)C | 26.2%
16 | CSc1nc(CC(C)C)c(C#N)c(=O)n1C | -2.71% (active)
17 | O=C1CSC(=O)N1Cc1cc2ccccc2nc1Cl | 97.8%
18 | COc1ccc(CN2c3ccccc3Oc3ccccc32)cc1O | 6.51% (active)
19 | CC(C)N(CCCC#N)C(C)C | 104%
20 | Clc1ccc2c(NCCN3CCN(c4ccnc(N5CCCC5)n4)CC3)ccnc2c1 | -4.71% (active)

Row | Structure (SMILES) | growth
21 | Cc1cc(-c2cc(O)ccc2Cl)cc2nnc(Nc3ccc(OCCN4CCCC4)cc3)nc12 | -69.4% (active)
22 | Cc1ccc2c(n1)C(=O)c1[nH]c3ccccc3c1C2=O | -15.8% (active)
23 | Fc1ccc(Nc2ncnc3ccc(-c4cnc5[nH]ccc5c4)cc23)cc1Cl | -29.7% (active)
24 | O=C(CCl)NC1c2ccccc2Oc2ccccc21 | 71.5%
25 | N#Cc1c(-c2cccc(F)c2)cc(-c2ccc(Br)s2)[nH]c1=O | 82.1%
26 | CCOCCc1c(O)nc(SC)[nH]c1=O | 82.5%
27 | N#CC1=C(N)Oc2c(sc3c(F)cccc23)C1c1ccc([N+](=O)[O-])cc1 (stereo not given) | -41.6% (active)
28 | CC(C)c1nc2ccccc2n1CC(=O)N/N=C/c1cccc(O)c1 | 98.4%
29 | CC/C=C\C[C@H](O)C/C=C1/C(=O)C=C[C@@H]1C/C=C\CCCCO | 16.5%
30 | Cc1c(C(N)=O)sc2c1c(=O)n(Cc1ccccc1)c1nnc(S(C)(=O)=O)n21 | 57.1%
31 | CCOc1cccc(/C=N\Nc2nc(=O)cc(C(=O)OC)s2)c1O | 49.9%
32 | CCN1CCN(Cc2ccc(NC(=O)Nc3nc4ccc(Oc5ccnc(C(=O)NC)c5)cc4s3)cc2C(F)(F)F)CC1 | -66.3% (active)
33 | O=C(NCCNc1nccc(-c2c(-c3cccc(O)c3)nc3sccn23)n1)c1ccccc1 | 54.7%
34 | COC(=O)/C=C/c1cc(OC(C)=O)c2c(c1)C(C(=O)OC)C(c1ccc(OC(C)=O)c(OC(C)=O)c1)O2 (stereo not given) | 35.8%
35 | COC(=O)CCC(=O)c1ccccc1 | 115%
36 | COc1cccc(N2CCN(CC(=O)N3CCN(c4nnc(-c5ccc(Cl)cc5)c(-c5ccc(Cl)cc5)n4)CC3)CC2)c1 | 76.5%
37 | COc1ccc(C(=O)C(=O)c2ccccc2)cc1 | 101%
38 | CCN1C(=O)N(CC)C2C1NN=c1s/c(=C3\C(=O)N(CCc4ccccc4)c4ccccc43)c(=O)n12 (stereo not given) | -11.3% (active)
39 | COc1ccc2nc(-n3nc(C)cc3C)c(-n3nc(C)cc3C)nc2c1 | 103%
40 | CC(=O)c1c(O)c(C)c(O)c2c1OC1=CC(=O)/C(=C(/C)N)C(=O)C12C (stereo not given) | 74.6%
